# Results published in PubChem BioAssay (NCI).
# Compounds without any hit were thinned out: in the full panel of roughly 83,000, 20% have a hit.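 Step 1: grow cells in 96-well plates. Step 2: add test compound at a single concentration. Step 3: incubate 48 h. Step 4: record percent growth.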 Calls of active or inactive are those of the source.
# Test system: SK-MEL-2 melanoma
# Test: NCI-60 one-dose screen, 48 h (100 = growth as untreated, 0 = no growth, -100 = all killed)
# Conditions: 10 µM
# Experimental: Growth inhibition of the SK-MEL-2 human tumor cell line is measured as a screen for anti-cancer activity. Cells are grown in 96 well plates and exposed to the test compound for 48 hours. Compounds are tested at a single concentration, which is 10^-5 M for most compounds. The reported endpoint is percent growth (GI% or GIPRCNT), where numbers from 0 - 100% represent growth inhibition, and numbers from -100% - 0 represent cell death. For example, a value of 40 represents 60% growth inhibition. A value of 0 means no net growth occurred over the course of the experiment. A value of -40 indicates 40% of cells at the beginning of the experiment died by the end of the experiment. A value of -100 means all cells are dead at the end of the experiment.
# NCI-60 Human Tumor Cell Lines Screen was performed using the standard one-dose NCI protocol, which is described in more detail at https://dtp.cancer.gov/discovery_development/nci-60/default.htm.
# Compounds with GIPRCNT values below 10 were considered active. Activity score was based on GIPRCNT using the following formula: […]
# Score is 0 for GIPRCNT values of 100 or above, 50 for GIPRCNT values of 0, and 100 for GIPRCNT values of -100.
row,Compound,growth
1,CC(C)CCSc1nc(NC2CC2)c(C#N)c(-c2ccc(C(C)C)cc2)n1,98.9% (inactive)
2,O=C(c1ccc(Cl)cc1)C1[C@H](c2ccc(Br)cc2)[C@@H](c2ccccc2)NC12C(=O)Nc1ccccc12 (stereo not given in full),-62.7% (active)
3,COc1ccc2[nH]cc(/C=N/Nc3cccc(Cl)n3)c2c1,92% (inactive)
4,COC1=C[C@]23CCC(=O)N2CCc2cc4c(cc2[C@@H]3[C@@H]1OC(=O)CCCC(C)C)OCO4,101% (inactive)
5,CN1C(=O)N(C)C2SC(N/N=C/c3ccccc3F)=NC21 (stereo not given),56.4% (inactive)
6,O=C(CNc1nc(-c2ccccc2)cs1)Nc1cccc([N+](=O)[O-])c1,-79.9% (active)
7,CN1CCN(Cc2ccc(C(=O)Nc3cccc(Nc4ccc5cc(O)ccc5n4)c3)cc2C(F)(F)F)CC1,-95% (active)
8,CN(C(=O)c1ccc(C(F)(F)F)cc1C(F)(F)F)c1sc2c(c1C#N)CCC(=O)C2,96.8% (inactive)
9,O=C(Nc1cccc([N+](=O)[O-])c1)Nc1cccc([N+](=O)[O-])c1,91.1% (inactive)
10,Cc1ccc(CSc2nc(Cl)c(C#N)c(-c3ccc(F)cc3)n2)cc1,92.1% (inactive)
11,O=C(/C=C/Nc1ccc(F)cc1F)c1ccc2c(c1)Nc1ccccc1S2,86.5% (inactive)
12,OCc1[nH]nc2cc(Nc3ncc4ccc(Br)c(OC5CCC(O)CC5)c4n3)ccc12 (stereo not given),-75.8% (active)
13,CC(C)c1ccc(C(=O)Nc2sc3c(c2C(N)=O)CCC(=O)C3=O)cc1,98.8% (inactive)
14,Cc1ccc(-c2cc(-c3cc4ccccc4nc3Cl)[nH]c(=S)n2)cc1,11.8% (inactive)
15,O=C(Cn1nc(-c2ccccc2)ccc1=O)NNC(=S)NC1CCCCC1,109% (inactive)
16,O=C(NO)c1ccc(CNC(=O)[C@H]2Cc3c([nH]c4ccccc34)[C@H](c3ccc(Cl)cc3)N2)cc1,-21.5% (active)
17,Cc1cc(C)cc(Oc2cccc(-c3c(C)nnn3C3CCN(CCN(C)C)CC3)n2)c1,38.7% (inactive)
18,COc1cc(NC(=O)CSc2nnc(-c3ccc4nc(-c5ccc(Cl)cc5)[nH]c4c3)o2)cc(OC)c1OC,93.4% (inactive)
19,CCCn1c(=O)c2[nH]c(-c3ccc(OCc4nc5ccc(C#N)cc5[nH]4)cc3)nc2n(CCC)c1=O,96.8% (inactive)
20,COc1ccccc1[C@H]1C(C(=O)c2ccc(Cl)cc2)C2(N[C@@H]1c1ccccc1)C(=O)Nc1ccc(Cl)cc12 (stereo not given in full),-76.2% (active)

row,Compound,growth
1,CS(=O)(=O)Nc1ccc(-c2ccc3c(c2)ncn3-c2ccc(NC(=O)Nc3ccc(Cl)c(C(F)(F)F)c3)cc2)cc1,-83% (active)
2,O=c1[nH]c2ccccc2cc1CSc1ccc(Nc2nccc(-c3ccc4c(c3)OCO4)n2)cc1,108% (inactive)
3,O=C(Nc1nc2ccccc2s1)c1ccc(Br)cc1,96.1% (inactive)
4,COc1cccc(/C=C2\N=C(C)N(CCc3ccc(S(N)(=O)=O)cc3)C2=O)c1,109% (inactive)
5,CN1CCN(Cc2ccc(NC(=O)c3cncc(C#Cc4cnc5ccc(N[C@H]6CCOC6)nn45)c3)cc2C(F)(F)F)CC1,-94.3% (active)
6,C/C(=N\NC(N)=S)c1ccc(Nc2nc(SC(C)C)nc(-c3ccccc3)c2C#N)cc1,89.3% (inactive)
7,CC(=O)C1=C(C)NC(SCC(=O)Nc2ccc(S(=O)(=O)Nc3cc(C)on3)cc2)=NC1c1ccccc1 (stereo not given),119% (inactive)
8,CC(C)C1=C[C@@]23CC[C@@H]4[C@](C)(CCC[C@]4(C)C(=O)NCc4ccccc4)[C@H]2C[C@@H]1[C@H]1C(=O)CCC(=O)[C@H]13,99.2% (inactive)
9,CN1CCN(Cc2ccc(NC(=O)c3cncc(C#Cc4cnc5ccc(N[C@@H]6CCOC6)nn45)c3)cc2C(F)(F)F)CC1,-94.3% (active)
10,[2H]C([2H])([2H])Oc1ccc2ncc(C#Cc3cncc(C(=O)Nc4ccc(CN5CCN(C)CC5)c(C(F)(F)F)c4)c3)n2n1,-92.7% (active)
11,N#Cc1c(NC(=O)c2cccc(C(F)(F)F)c2)sc2c1CCC(O)=C2,-1.48% (active)
12,CCCCCCCCCCCCCCCCCCCC(=O)NCCc1c[nH]c2ccc(OC(=O)CCCC(=O)OCCOOCCOOCCOOCCOOCCOOCCOOCCOOCCOOCCOOCCOOCCOOCCOC)cc12,78.1% (inactive)
13,Nc1nc2c(F)c(F)c(F)c(F)c2s1,106% (inactive)
14,COC[C@@H](CC(C)C)N=C1NC(=O)/C(=C/c2ccc3ncoc3c2)N1,-75.8% (active)
15,CO[C@@H]1CSS[C@H]1Cn1nc(-c2ccc(Oc3ccccc3)cc2)c2c(N)ncnc21,64.7% (inactive)
16,COc1cccc(-c2ccnc(/N=C(\N)Nc3ccc(S(=O)(=O)Nc4nc(C)cc(C)n4)cc3)n2)c1,100% (inactive)
17,CN(C)c1cccc2c(S(=O)(=O)Nc3cccc(-c4csc(NC(=O)CCCCCN5CCN(c6cc7c(cc6F)C(=O)N(C6CCC(=O)NC6=O)C7=O)CC5)n4)c3)cccc12 (stereo not given),108% (inactive)
18,COc1ccc(NC(=O)Cn2c(/C=C/c3ccc(N(C)C)cc3)nc3ccccc3c2=O)cc1,76.4% (inactive)
19,CCOP(=O)(OCC)O[C@H]1CC[C@]2(C)[C@H]3CC[C@@H]4[C@@H]([C@](C)(O)CCC=C(C)C)CC[C@@]4(C)[C@]3(C)CC[C@H]2C1(C)C,17.1% (inactive)
20,COc1ccc(-c2cc(C(=O)N=Nc3c(O)[nH]c4ccc(F)cc34)c3ccccc3n2)cc1,128% (inactive)
